Sampled rows, rich in hits. Any-hit rate of the full collection: about 3.4%.
MITF inh – blocks human microphthalmia-associated transcription factor; O75030; AlphaScreen MITF homodimerization, bead proximity signal; inhibition, % at 2.6 µM; 0.91% of 650,000 active; in the data active = inhibition above about 50%;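 note: 0% = vehicle wells with protein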
TEAD-YAP inh – TEAD-YAP interaction inhibition; HEK-TIYL cells, TEAD-Gal4/YAP UAS-luciferase luminescence; inhibition, % at 9.12 µM; 1.4% of 640,000 active; AID 1259422; in the data active = inhibition above about 32%;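 note: 0% = median of test compound wells and 100% = reference inhibitor wells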
FBW7 act – human FBW7 E3 ligase activation, primary screen; Q969H0; AlphaScreen FBW7–phospho-cyclin E peptide binding, activator screen; normalized activity (activation), % at 26.1 µM; 0.13% of 650,000 active; AID 1259310; in the data active = normalized activity above about 1.9%;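 note: purified mutant Fbw7 with reduced substrate affinity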
GPR151 activ – activators of human GPR151; Q8TDV0; PathHunter beta-arrestin GPR151 cells, luminescence; activation, % at 11.2 µM; 1% of 650,000 active; AID 1508602; in the data active = activation above about 4.9%;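 note: 0% = median of compound wells and 100% = cells with positive control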
Numbers without * were called inactive.

SMILES	MITF inh	TEAD-YAP inh	FBW7 act	GPR151 activ
O=C(Nc1cccc(O)c1)c1noc2c1CCc1ccccc1-2	9	87*	0	-5
CCN(CC)C(=O)c1ccc(Oc2nnnn2-c2ccccc2)c(OC)c1	10	32*	0	0
FC(F)(F)C1=Nc2cccc3cccc(c23)N1	114*	6	0	0
COc1ccccc1-c1cc(C(=O)Nc2cc(C)nn2-c2ccccc2)no1	4	34*	0	-1
CNC(=O)c1ccccc1Nc1cc(NC(=O)Cc2cccc(OC)c2)ncc1C(F)(F)F	-10	64*	0	1
CCC1=NN(C(=O)c2ccccc2O)C(O)(c2ccccc2)C1 (stereo not drawn)	1	46*	0	-1
FC(F)(F)c1cccc(CNc2nc(Nc3ccccc3)nc3c2ncn3-c2ccsc2)c1	8	-2	0	3
COc1ccc(C(=O)Oc2ccc(NC(=O)Cc3nn(C)c(=O)c4ccccc34)cc2)cc1	-7	-4	0	0
COc1ccccc1OCc1nc2ccc(-c3cn[nH]c3)cc2c(=O)[nH]1	19	-4	0	0
CCOC(=O)C1CCN(c2nc(-c3ccc(Br)cc3)nc3ccccc23)CC1	0	7	0	1
CCOC(=O)C1=C(C)NC2=C(C(=O)C(C(=O)OC)C(C)C2)C1c1ccc(OC)cc1 (stereo not drawn)	18	-17	2.3*	0
CCOC(=O)c1sc(NC(=O)c2ccccc2SC)cc1C	-7	-60	0	0
O=C1C(Cl)=C(NCCN2CCCCC2)C(=O)c2ccccc21	9	41*	0	-4
O=C(Nc1ccc2c(c1)OCCO2)C1CCCN(c2ccc(-c3ccc(Cl)cc3)nn2)C1 (stereo not drawn)	20	-15	1	-1
Cc1ccc(NC(=S)N(Cc2cccs2)C2CCCC2)cc1Cl	6	4	0	2
COc1cccc(C2=CC(c3cc(Br)ccc3F)n3ncnc3N2)c1 (stereo not drawn)	1	47*	0	0
CCC(Sc1nc2n[nH]c(C)c2c(=N)n1-c1cccc(Cl)c1)C(=O)N1CCOCC1 (stereo not drawn)	4	-21	0	-1
CC(NC(=O)c1cc(COc2ccc3ncccc3c2)on1)c1ccc(F)cc1 (stereo not drawn)	10	38*	0	2
Clc1ccc2nc(NC3CCN(Cc4ccccc4)CC3)c3nncn3c2c1	10	-6	1	0
Cc1cnc(Cl)nc1NCCc1ccc(O)cc1	-2	0	0	1
O=C(Nc1nncs1)c1cccs1	4	-1	0	0
O=C(Nc1cccc(O)c1)c1ccccc1	3	48*	0	1
COc1cccc(NC(=O)CSc2nc3cc4c(cc3cc2C#N)OCCO4)c1	-3	45*	0	0
Cc1cc(/C=c2\sc3nc4ccccc4n3c2=O)c(C)n1-c1ccc(F)cc1	-12	32*	0	-1
Cc1ccc2nc(C)c3c(c2c1)OC(CBr)C3 (stereo not drawn)	-7	11	0	1
SMILES	MITF inh	TEAD-YAP inh	FBW7 act	GPR151 activ
O=S(=O)(NC1CC1)c1ccc(S(=O)(=O)N2CCCC(c3ccccc3)C2)cc1 (stereo not drawn)	-17	-4	0	-1
CCOc1ccc(CC(=O)NCc2ccccc2)cc1	-2	37*	0	1
O=C(NCCO)C(=O)NC(c1ccccc1)c1ccccc1	-13	0	0	0
O=S(=O)(NCc1ccccc1)c1ccc(S(=O)(=O)NCc2ccncc2)cc1	5	29	0	3
Cc1ccc(-n2nc3cc(C)c(N)cc3n2)cc1	-11	37*	0	-1
CC1=NN(c2ccccc2)C(=O)/C1=C/c1ccc(Cl)c([N+](=O)[O-])c1	-5	1	0	0
O=C(NNC(=S)Nc1ccccc1C(F)(F)F)c1ccc(Br)o1	-21	-32	0	-2

High-throughput results as filed in PubChem.
